High-throughput results deposited in PubChem by National Center for Advancing Translational Sciences (NCATS).
Most compounds without a hit are left out; they make up all but 3.7% or so of the library.
ELG1 DNA repair: ELG1-dependent DNA repair inhibition; HEK293T ELG1-luciferase reporter, luminescence, 16 h; DNA damage induced by 5-fluorouridine; Potency, µM (doses to about 46.1 µM), inactives show at the top dose activity change, negative = inhibition, actives largely listed as inhibitors; hit rate 2.3% among 330,000; AID 504467; further: on the % scale 0 is the no-effect control and ±100 the full control effect; nearly all actives have a fitted effect of over 55% in size
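Overnight (16 hr) co-exposure of 2,000 cells/well to 5-fluorouridine and compound at 37 °C preceded detection. Luciferase was quantified via ONE-Glo luminescence; loss of signal denotes inhibition.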
A549 viability: counter-screen for Nrf2 inhibitors: cytotoxicity in A549 cells | hit rate 0.16% among 390,000 | Potency, µM (top dose mostly 46 µM), without a hit: at the highest dose activity change, negative = cytotoxicity, hits mostly inhibitors | A549 ARE-Fluc cells, CellTiter-Fluor viability, 18-24 h; further: on the % scale 0 is the no-effect control and ±100 the full control effect
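A549 ARE-Fluc cells in 5% FBS OPTI-MEM, 5000 cells/well, rested 2 h then exposed to compounds in concentration-response for 18-24 h at 37 °C. Viability by CellTiter-Fluor fluorescence (Ex 405/Em 525) after 30 min; luciferase luminescence (BugLite, 15 min, RT) read afterwards.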
Nrf2 ARE act: activators of Nrf2 (ARE) signaling. hit rate 0.31% among 410,000. Potency, µM (doses to about 46.1 µM), inactives show top-dose activation, actives largely listed as activators. AREc32 ARE-luciferase reporter (MCF7-derived line), luminescence, 24 h; further: % of control where 0% means no effect; nearly all actives have a fitted effect of over 65% in size
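Each well held 1000 AREc32 cells, which were incubated with compound for 24 hr at 37 deg C after overnight attachment, and ARE reporter activity was quantified by firefly luciferase luminescence.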
Nrf2 block: inhibitors of Nrf2 signaling | Potency, µM (highest dose often 46 µM), for inactives: at the highest dose activity change, negative = inhibition, hits mostly inhibitors | A549 ARE-Fluc reporter, luciferase luminescence, 18-24 h | hit rate 2.1% among 360,000 | AID 504444; further: on the % scale 0 is the no-effect control and ±100 the full control effect; nearly all actives have a fitted effect of over 60% in size
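Nrf2 activity is the BugLite luminescence, read 15 min after reagent at room temperature, following CellTiter-Fluor cytotoxicity readout (30 min, 37C). Compound titrations were applied for 18-24 h to 5000 A549 ARE_Fluc cells/well in 5% FBS OPTI-MEM.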
An asterisk follows results filed as active; ? = inconclusive; / = not tested or not shown; [ ] = another dose, or the depositor's remark. The call rests on the fitted dose curve; in most records, active means well fitted curve in the direction sought with a large enough effect; inconclusive means small, poorly fitted or top-dose-only effect, or another doubt; inactive means no such curve, though single readings can be large; an effect the other way counts as inactive or inconclusive. Potency means the concentration at half of the fitted maximal effect.

SMILES	ELG1 DNA repair	A549 viability	Nrf2 ARE act	Nrf2 block
COc1cc(NC(=O)c2csc(-c3ccncc3)n2)cc(C(=O)Nc2cccc(C(F)(F)F)c2)c1	5.2µM*	-16%	-2%	?
O=C1/C(=C\c2ccco2)CCC/C1=C\c1ccco1	?	0%	10µM*	8%
O=C(N/N=C/C(Cl)=C\c1ccccc1)c1cccs1	?	-12%	11µM*	?
Cc1csc2c(N3CCN(C(=O)Nc4ccc(Cl)c(Cl)c4)CC3)ncnc12	18µM*	-16%	3%	21µM*
NC(=O)N=Nc1c2[nH]c3ccccc3nc-2c2ccccc12	?	?	10%	10µM*
COc1cccc(NC(=O)CN(C)C(=O)c2cccc(S(=O)(=O)N3CCN(c4ccc(F)cc4)CC3)c2)c1	?	-18%	0%	?
COc1ccc(CCNc2oc(Cc3cccc4ccccc34)nc2C#N)cc1OC	16µM*	-25%	-1%	21µM*
CCOc1ccc(N2C(=O)CC(SC(=NC)Nc3cccc(F)c3)C2=O)cc1 (stereo not given)	-22%	-15%	0%	?
CCOC(=O)c1cc(CC)sc1NC(=O)CN1CCN(C(=O)c2ccco2)CC1	-19%	?	4%	21µM*
COc1cccc(-c2nc(N)nc(SC)c2C#N)c1	-12%	0%	0%	1%
COc1ccc(CCNc2nc(C)nc3c2oc2ccccc23)cc1OC	10µM*	?	4%	18µM*
CC(/C=N/NC(=O)c1cc(-c2cccn2C)n[nH]1)=C\c1ccccc1	-19%	-2%	4%	?
O=[S+]([O-])(c1ccc2nsnc2c1)N1CCN([S+](=O)([O-])c2c(F)cccc2F)CC1	/	-2%	/	0%
COc1ccc2[nH]c(C(=O)N3CCC(CO)(Cc4cccc(C(F)(F)F)c4)CC3)c(C)c2c1	-15%	-6%	0%	?
COc1ccc(Br)cc1/C=C/C(=O)Nc1ccc2ccccc2c1	-9%	-6%	6%	0%
Cn1c(=O)n(C)c2cc(NS(=O)(=O)c3ccccc3)c(NCc3ccccc3)cc21	/	2%	13µM*	?
COc1cc2[nH]c(=O)n(CCC(=O)N3CCc4ccccc4C3)c(=O)c2cc1OC	-4%	-6%	-1%	-1%
O=C(COC(=O)/C=C/c1cn(-c2ccccc2)nc1-c1ccc2c(c1)OCCO2)NC1CCS(=O)(=O)C1 (stereo not given)	18µM*	-11%	0%	-19%
Cc1ccc(C(=O)Nc2cccc(S(=O)(=O)N(C)c3ccccc3)c2)o1	?	1%	0%	-6%
CN1CCN(c2oc(COc3ccc(-c4ccccc4)cc3)nc2C#N)CC1	-8%	?	3%	16µM*
COc1cc(C(=O)NC(=S)N(CCc2ccccc2)CCc2ccccc2)cc(OC)c1OC	18µM*	-4%	-1%	?
N#Cc1ccc(CSc2nnc(-c3ccncc3)n2CCc2ccccc2)cc1	23µM*	7%	-1%	?
O=C(Nc1nc(-c2ccccn2)cs1)c1ccc(F)c(S(=O)(=O)N2CCOCC2)c1	8%	?	3%	8.2µM*
CC(C)(C)CC(=O)Nc1ccc(-c2nnc3n2CCCCC3)cc1	-3%	-6%	0%	3%
Cc1sc(NC(=O)c2ccco2)nc1-c1ccccc1	?	-3%	?	?
SMILES	ELG1 DNA repair	A549 viability	Nrf2 ARE act	Nrf2 block
Cc1ccc(NS(=O)(=O)c2ccc3c(c2)CCC(=O)N3)cc1Cl	/	17%	/	-3%
O=C(CSc1nnc(-c2ccco2)n1Cc1ccccc1)NCc1ccccc1	21µM*	-12%	0%	8%
O=C(NCc1ccco1)C1CCN(C(=O)c2cc3sccc3n2Cc2ccc(F)cc2)CC1	?	-24%	4%	?
Cc1ccc(C(=O)Nc2ccccc2N2CCCCC2)cc1[N+](=O)[O-]	?	0%	4%	12µM*
CCc1ccc(NCc2cc3ccc(OC)cc3n(CC(=O)Nc3ccccc3C)c2=O)cc1	/	-7%	-1%	?
CCOc1ccc(CCNC(=O)c2ccc3nc(N4CCOCC4)sc3c2)cc1OCC	23µM*	2%	0%	?
O=[N+]([O-])c1ccc(C[n+]2ccccc2)cc1	8%	0%	0%	21µM*
